# D2 PAM-1: Beta-Arrestin HTS for Positive Allosteric Modulators of the Human D2 Dopamine Receptor: Potentiators; D(2) dopamine receptor (Homo sapiens), P14416; DiscoveRx D2 beta-arrestin cells, luminescence, 90 min; 100% = 57 uM dopamine signal; potentiation, % (no concentration beside the values); hit rate 0.23% among 360,000; AID 624464, 2012; in the data active = potentiation above about 50%
#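 D2 cells co-treated with compound plus 50 nM dopamine (EC20) for 90 min at 37 deg C to detect potentiation. Beta-arrestin recruitment was read as enzyme-fragment luminescence after 1 h at ambient temperature. Full response was set by 57 uM dopamine.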
# D2 PAM-2: HTS Assay for Positive Allosteric Modulators of the Human D2 Dopamine Receptor: Primary Screen for Potentiators. AID 485347, 2010. hit rate 0.34% among 340,000. D(2) dopamine receptor (Homo sapiens), P14416. potentiation, % at 10 µM. HEK293 T-REx D2, calcium flux, EC20 dopamine potentiation;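 active = potentiation over 3 SD above the plate norm, cut at about 30% in these data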; note: 0% is about no effect
#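 Tetracycline-induced HEK293 T-REx cells force-coupled to calcium signalling expressed D2; compounds were pin-added after a 10 s baseline, read kinetically 180 s, then an EC20 dopamine challenge followed with a further 180 s calcium read.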
# D2 ag-1: HTS Assay for Allosteric Agonists of the Human D2 Dopamine Receptor: Primary Screen for Agonists | activation, % at 2 µM | D(2) dopamine receptor (Homo sapiens), P14416 | hit rate 0.53% among 340,000 | HEK293 T-REx D2 cells, calcium flux agonist mode;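 active = activation over 3 SD above normal in the single-dose calcium agonist read, cut at about 30% in these data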; note: 0% is about no effect
#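 HEK293 Trex D2 cells, tetracycline-induced, o/n 30 C 5% CO2; no-wash Ca dye, RT 30–90 min; 10-cycle baseline, 23 nl cpd added, kinetic Ca read 180 s; agonist hits = positive Ca response.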
# D2 ag-2: Beta-Arrestin HTS for Positive Allosteric Modulators of the Human D2 Dopamine Receptor: Agonists; activation, % (no concentration beside the values); D(2) dopamine receptor (Homo sapiens), P14416; hit rate 0.084% among 360,000; DiscoveRx PathHunter D2 beta-arrestin, luminescence, 90 min; 100% = 57 uM dopamine signal; in the data active = activation above about 40%
#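 Agonist mode: compounds alone added to overnight-plated D2 PathHunter cells for 90 min at 37 C, with 57 uM final dopamine (EC100) defining full response. Beta-arrestin recruitment detected by chemiluminescent reagent, read after 1 h at ambient temperature.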
# D2 antag: HTS Assay for Allosteric Antagonists of the Human D2 Dopamine Receptor: Primary Screen for Antagonists; HEK293 TREx D2 cells, calcium flux, dopamine EC80; D(2) dopamine receptor (Homo sapiens), P14416; AID 485344, 2010; hit rate 2% among 340,000; inhibition, % at 10 µM; in the data active = inhibition above about 30%; inactive = below that, where a call was filed; note: 0% is about no effect
#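 In this primary screen, negative modulation is detected by tracking calcium flux after an EC80 dopamine challenge in inducible HEK293 T-REx D2 cells preexposed to test compound for 180 s.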
# D3 arrestin ag: qHTS of D3 Dopamine Receptor Agonist: D3 Dopamine Receptor B-arrestin Agonist Confirmatory Assay; shares compounds with D2 ag-1; DiscoveRx D3 beta-arrestin cells, luminescence, 90 min; Potency, µM (titrated, usually from 76.9 µM), for the others: at the top dose activation, hits mostly activators; AID 720506, 2013; hit rate 4% among 2,300;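 note: potency is the fitted concentration of half-maximal effect; 100% = dopamine control response; nearly all actives have a fitted effect of over 70% in size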
# Target sequence (P35462 whole entry, looked up): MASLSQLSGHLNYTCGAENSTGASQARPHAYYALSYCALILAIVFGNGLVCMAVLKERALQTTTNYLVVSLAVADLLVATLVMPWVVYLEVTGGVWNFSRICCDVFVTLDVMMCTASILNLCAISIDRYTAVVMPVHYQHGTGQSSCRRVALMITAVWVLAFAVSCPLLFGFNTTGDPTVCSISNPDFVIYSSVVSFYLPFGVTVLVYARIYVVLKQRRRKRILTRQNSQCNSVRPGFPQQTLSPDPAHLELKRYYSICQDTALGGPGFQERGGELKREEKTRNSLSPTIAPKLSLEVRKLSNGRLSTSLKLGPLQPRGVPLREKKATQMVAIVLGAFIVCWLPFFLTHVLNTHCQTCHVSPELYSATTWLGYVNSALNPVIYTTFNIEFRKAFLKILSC
# D2 ag-3: qHTS of D3 Dopamine Receptor Agonist: D2 Dopamine Receptor B-arrestin Agonist Counterscreen; Potency, µM (highest dose often 76.9 µM), for the others: top-dose activation, hits mostly activators; shares compounds with D2 ag-1; AID 720507, 2013; DiscoveRx PathHunter D2 beta-arrestin, luminescence, 90 min; response scale: percent relative to full dopamine signal; hit rate 5.9% among 2,300; note: potency is the fitted concentration of half-maximal effect; % of control where 0% means no effect; nearly all actives have a fitted effect of over 70% in size
# The depositor's hits bear a star; ? = inconclusive; · = no result given. Sampled rows, rich in hits. Any-hit rate of the full collection: about 2.4%. Unless noted, calls come from the whole dose curve; as a rule, active = well fitted activation curve with a large enough effect; inconclusive = small, poorly fitted or top-dose-only effect; inactive = flat fitted curve, though single readings scatter.
SMILES,D2 PAM-1,D2 PAM-2,D2 ag-1,D2 ag-2,D2 antag,D3 arrestin ag,D2 ag-3
Cc1cc(=O)n2nc(N3CCC(C(=O)NCCc4ccc(Cl)cc4)CC3)sc2n1,-3,-12,43*,0,-20,10%,6%
Cc1ccc(S(=O)(=O)NCC(c2ccc3c(c2)OCO3)N2CCN(c3ccccc3)CC2)cc1 (configuration not stated),9,-27,64*,?,67*,20%,?
COc1ccc(N=Cc2ccccc2O)cc1,-2,·,·,-2,·,·,·
Cc1ccc(OCC(O)CN2CCN(c3ccccc3)CC2)cc1 (configuration not stated),-11,-23,46*,3,62*,17%,5%
CCCCN(C)CCNC(=O)c1ccc(Cn2c(=O)[nH]c3cc(OC)c(OC)cc3c2=O)cc1,·,-18,1,·,·,·,·
CCc1ccc(OCC(=O)NCC(c2ccc(OC)cc2)N2CCOCC2)cc1 (configuration not stated),·,10,-1,·,·,·,·
CN=c1scc(C)n1/N=C/c1ccc(O)c(O)c1O,93*,-9,40*,52*,-11,40µM*,7%
Nc1ccc(C(=O)N/N=C/c2cccc(Oc3ccccc3)c2)cc1,-8,5,-1,-1,31*,0%,1%
Cn1ncc2c(N3CCN(c4ccccc4Cl)CC3)ncnc21,·,-10,-1,·,·,·,·
CCOc1ccc(NC(=O)CCN2CCN(c3ccccc3)CC2)cc1,-8,-29,98*,?,83*,?,?
Cc1ccc(O)c(-c2ccnc3cc(-c4ccc(Cl)cc4)nn23)c1,·,6,0,·,·,·,·
O=C(c1ccc(F)cc1)c1cn(Cc2ccccc2)c2cc3c(cc2c1=O)OCO3,·,18,0,·,·,·,·

# Bioassay records as filed in PubChem.
